Hits are enriched below; roughly 9.4% of the tested compounds scored in any of these assays.
ELG1 DNA repair – blocks ELG1-dependent DNA repair in HEK293T cells. AID 504467. hit rate 2.3% among 330,000. HEK293T ELG1-luciferase reporter, luminescence, 16 h; DNA damage induced by 5-fluorouridine. Potency, µM (doses to about 46.1 µM), for the others: top-dose activity change, negative = inhibition, hits mostly inhibitors; also: % is scaled to controls: 0 for no effect and ±100 for the full control effect; nearly all actives have a fitted effect of over 55% in size
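Reporter activity after DNA damage by 5-fluorouridine is monitored. Compound-treated cells incubate 16 hr at 37 °C, then ONE-Glo is added for 30 min before luminescence reading.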
FLuc counter – counter-screen for miR-21 project: firefly luciferase inhibitors or activators. hit rate 6.9% among 360,000. purified FLuc, Km substrates, luminescence inhibition. Potency, µM (highest dose often 57.5 µM), for inactives: at the top dose activity change, negative = inhibition, actives largely listed as inhibitors. P08659;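 also: plate controls were vehicle for no effect and reference inhibitor for full effect; nearly all actives have a fitted effect of over 55% in size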
Target sequence (P08659 whole entry, looked up): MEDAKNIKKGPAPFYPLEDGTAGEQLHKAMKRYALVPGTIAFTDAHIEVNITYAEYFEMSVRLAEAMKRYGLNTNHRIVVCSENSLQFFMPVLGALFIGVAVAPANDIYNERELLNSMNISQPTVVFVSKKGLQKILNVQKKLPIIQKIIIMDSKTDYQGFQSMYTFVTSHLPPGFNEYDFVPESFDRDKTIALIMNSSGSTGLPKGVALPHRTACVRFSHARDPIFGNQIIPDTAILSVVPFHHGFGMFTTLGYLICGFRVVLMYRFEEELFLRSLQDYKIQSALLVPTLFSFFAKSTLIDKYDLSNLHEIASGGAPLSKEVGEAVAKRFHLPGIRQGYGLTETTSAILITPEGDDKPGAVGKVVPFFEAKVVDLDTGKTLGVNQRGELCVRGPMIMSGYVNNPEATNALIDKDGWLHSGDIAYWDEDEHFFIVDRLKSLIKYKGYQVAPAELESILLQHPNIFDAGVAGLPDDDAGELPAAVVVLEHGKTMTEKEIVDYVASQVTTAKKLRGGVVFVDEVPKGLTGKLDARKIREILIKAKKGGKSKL
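Purified P. pyralis luciferase, 10 nM final, with Km-level 10 uM D-luciferin and 10 uM ATP in 50 mM Tris acetate pH 7.5, 10 mM Mg acetate, 0.01% Tween-20, 0.05% BSA; 6-point qHTS titration about 60 µM downward; luminescence read.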
Rab9 promoter act – activates the Rab9 promoter | Huh7 Rab9 promoter-luciferase reporter, luminescence, 24 h | Potency, µM (doses to about 9.22 µM), inactives show at the top dose activation, negative = inhibition, usual class: activators | hit rate 2.8% among 320,000 | AID 485297; also: % of control where 0% means no effect; nearly all actives have a fitted effect of over 60% in size
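Cell-based reporter: Huh7 stable for Rab9 promoter-driven luciferase, plated in reduced-serum medium with 10% FBS at 1500 cells/well, compound-treated 24 h at 37 °C, luminescence read after 10 min reagent.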
SMN2 splice up – SMN2 splice variant enhancement; HEK293 SMN2-luciferase splicing reporter, luminescence, 30-36 h; Potency, µM (series often up to 46.1 µM), inactives show at the top dose activity change, positive = activation, hits mostly activators; hit rate 2.8% among 210,000; AID 1458; also: % of control where 0% means no effect; nearly all actives have a fitted effect of over 55% in size
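HEK293 cells carry an SMN2 minigene-luciferase reporter in which exon 7 inclusion puts luciferase in frame. Cells were seeded at 2000 cells/well, attached for 10-12 hours, then exposed to compounds for 30-36 hours at 37C before ONE-Glo luminescence.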
ELG1 genotoxic – induces genotoxicity in HEK293T cells with luciferase-tagged ELG1; Potency, µM (top dose mostly 46 µM), without a hit: top-dose activity change, positive = activation, usual class: activators; AID 504466; hit rate 1.3% among 330,000; HEK293T ELG1-luciferase reporter, luminescence, 16 h; also: % of control where 0% means no effect; nearly all actives have a fitted effect of over 60% in size
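Reporter readout depends on ELG1 protein level, which increases with genetic stress. After 16 hr compound exposure at 37 °C, luciferase activity was quantified using ONE-Glo.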
NPC1 prom act – activates the NPC1 promoter; Huh7 NPC1 promoter luciferase reporter, 24 h; Potency, µM (titrated, usually from 9.22 µM), inactives show at the top dose activation, hits mostly activators; hit rate 2.4% among 320,000; also: % of control where 0% means no effect; nearly all actives have a fitted effect of over 60% in size
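Luciferase expression driven by the NPC1 promoter was measured in stably transfected Huh7 cells after a 24 h compound incubation, using a luciferase reagent and a luminescence read.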
* = called active by the depositor; u = inconclusive; x = no result shown; [ ] = dose if it differs, or a comment. Calls follow the shape of the dose curve; as a rule, active = well fitted curve in the direction sought with a large enough effect; inconclusive = small, poorly fitted or top-dose-only effect, or another doubt; inactive = no such curve, though single readings can be large; an effect the other way counts as inactive or inconclusive. Potency is read from the fitted curve at half-maximal effect.

SMILES	ELG1 DNA repair	FLuc counter	Rab9 promoter act	SMN2 splice up	ELG1 genotoxic	NPC1 prom act
O=C(Nc1nc(-c2nc3ccccc3s2)cs1)c1ccco1	u	u	u	22µM*	u	u
COc1ccccc1Cn1ccn(Cc2ccc(C)cc2)c(=O)c1=O	x	-7%	x	x	x	x
O=C(/C(=C(\[O-])c1ccccc1)[n+]1ccc2ccccc2c1)c1ccccc1	u	24µM*	2%	5%	11%	8%
COc1ccc(NC(=O)c2ccc(C)cc2)c(OC)c1	u	5.4µM*	u	18µM*	u	u
Cc1ccccc1NC(=O)c1c(C)oc2ccc(O)c(CN3CCC(C)CC3)c12	x	2%	x	-3%	x	x
Cc1cc(C(=O)COc2ccccc2Cl)c(C)n1-c1ccc2c(c1)OCO2	u	21µM*	25%	u	u	19%
Cc1nc(CNC(=O)c2cc(COc3ccc(F)cc3Cl)on2)cs1	-25%	27µM*	0%	x	1%	-1%
C[C@H](CO)N1C[C@H](C)[C@@H](CN(C)S(=O)(=O)c2ccccc2)Oc2ccc(NS(=O)(=O)c3ccccc3)cc2C1=O	23µM*	x	x	x	-1%	x
CCOc1ccccc1NC(=O)Nc1cc2c(cc1N1CCCCC1)n(CC)c(=O)n2CC	x	-2%	x	x	x	x
Cc1cccc(NC(=O)Cc2c(F)cccc2Cl)n1	u	15µM*	3.2µM*	x	u	2.5µM*
COc1ccc(NC(=O)/C=C/c2ccc(F)cc2)cn1	u	11µM*	u	u	12%	u
CCCSc1nc(-c2ccc(OC)cc2)cc(-c2ccccc2OC)c1C#N	x	u	x	-9%	x	x
CCN(CC)S(=O)(=O)c1ccc(N2CCOCC2)c(NC(=O)Cc2ccccc2)c1	u	4%	-2%	-21%	-2%	0%
Cc1nc(C)c(CCNS(=O)(=O)c2ccc(C)c(C)c2)s1	x	-3%	x	x	x	x
Cc1cccc(/C=N/NC(=O)NC23CC4CC(CC(C4)C2)C3)n1	u	u	22%	x	11%	-31%
C=CCn1c(N)c(C(=O)NCCC2=CCCCC2)sc1=S	u	u	19%	13µM*	u	24%
Cc1ccc(CNS(=O)(=O)c2cc3[nH]c(=O)c(=O)[nH]c3cc2C)cc1	x	2%	x	x	x	x
O=C(c1cc(-c2ccc(Br)cc2)on1)N1CCCC1	u	1.5µM*	0.5µM*	x	2.1µM*	0.63µM*
CCCCC12CN3CC(C)(CN(C1)C3c1c(C)[nH]c(=O)[nH]c1=O)C2=O (stereo not drawn)	x	-1%	x	2%	x	x
CC(C)(C)C(=O)NC(=S)Nc1sc2c(c1C(N)=O)CCC2	u	4.8µM*	u	10µM*	28%	u
COc1ccc2[nH]cc(C(=O)NCCc3ccccc3)c(=O)c2c1	-9%	-16%	20%	x	5%	15%
COc1ccc(C(=O)CC(=O)C(=O)Nc2cccc(F)c2)cc1	-16%	-6%	0%	x	-10%	-1%
Cc1ccc(C2c3c(oc4ccccc4c3=O)C(=O)N2CCCN2CCOCC2)o1 (stereo not drawn)	17%	3%	1%	7.1µM*	7%	2%
Cc1ccc(NC(=O)Cn2c(=O)n(CC3CCCO3)c(=O)c3ccccc32)cc1 (stereo not drawn)	x	-6%	x	6%	x	x
Cc1ccc2c(=O)cc(C(=O)Nc3ccc(S(=O)(=O)N4CCCCCC4)cc3)oc2c1C	x	-1%	x	-2%	x	x
SMILES	ELG1 DNA repair	FLuc counter	Rab9 promoter act	SMN2 splice up	ELG1 genotoxic	NPC1 prom act
Cc1c(C(=O)O)oc2c(F)cccc12	-1%	-20%	-3%	7%	0%	-3%
COc1ccc(OC)c(NC(=O)C2CCCN(S(=O)(=O)c3ccc(-n4cnnn4)cc3)C2)c1 (stereo not drawn)	26µM*	-1%	-2%	x	-19%	-3%
COc1ccc(S(=O)(=O)N2CCCCC2)cc1NC(=O)C1CC1	0%	-1%	17%	x	-4%	-1%
O=S(=O)(c1cccc(-c2nc3ccccc3s2)c1)N1CCCC1	-18%	0%[2.3 µM]	15%	-24%	-5%	10%
CCN1CCN(C(c2ccc(F)cc2)c2sc3nc(-c4ccco4)nn3c2O)CC1 (stereo not drawn)	x	4%	x	x	x	x
Cc1ccc(C(=O)CC(=O)c2ccccc2)cc1	u	9.5µM*	2.2µM*	x	25%	2.5µM*
O=C(Nc1ccc(N2CCOCC2)cc1)c1ccc([N+](=O)[O-])cc1	u	1%	12%	-7%	6%	7%
O=C1C=C(NC2=CC3OC(c4ccccc4)OCC3OC2=O)CCC1 (stereo not drawn)	13µM*	0%	2%	-5%	-4%	-9%
Nc1nc(-c2ccccc2)c(-c2ccccc2)n1N	21%	-10%	2%	x	2%	3%
CCc1ccc2oc(C(=O)Nc3nonc3CC)c(C)c2c1	u	u	3.5µM*	11%	u	u
Cc1sc2ncn(CC(=O)N3CCN(c4ccccc4F)CC3)c(=O)c2c1S(=O)(=O)N1CCC(C)CC1	x	3%	x	-3%	x	x
Cc1ccc(OCc2cnc(Cl)s2)c(C)c1	u	11µM*	0%	0%	19%	4%
CC(C)(C)c1ccc(C(=O)Nc2ccc(-c3nc4ccccc4o3)c(O)c2)cc1	x	-4%	x	-2%	x	x
C=CCC[C@@H](Cc1ccc(F)cc1)C(=O)OC[C@H](Cc1c[nH]c2ccccc12)NC(=O)[C@H](CC=C)CC(=O)N(CCO)Cc1ccccc1	18µM*	x	x	x	-13%	x
CSc1cccc(NC(=O)c2sc3nc4n(c(=O)c3c2C)CCC4)c1	u	27µM*	u	x	u	3.5µM*
Cc1ccc(-n2nc(C)c3c2OC(N)=C(C#N)C3c2ccoc2)cc1 (stereo not drawn)	u	11µM*	12%	7%	1%	7%
CCCN1CCC(=O)N([C@H](CSc2ccc(C)cc2)c2ccccc2)CC1	u	15µM*	u	x	11%	u
COc1c(O)cc2oc3cc(O)c(CC=C(C)C)c(O)c3c(=O)c2c1CC=C(C)C	x	x	x	-8%	x	x
O=C(Cn1ccsc1=NC(=O)C(F)(F)F)c1ccccc1	u	-12%	2.8µM*	u	15%	u
CCCC(=O)N1CCN(c2ccc(NC(=S)NC(=O)c3cccc(C)c3)cc2)CC1	16µM*	1%	-17%	-51%	-11%	-9%
COc1ccc(-c2csc(CCN3N=C(C)CC3=O)n2)cc1	u	u	-1%	8%	13%	0%
Cc1cccc(N2CCN(C(=O)C3CCCCC3)CC2)c1C	u	0%	-4%	-10%	-1%	0%
COc1ccc(NC(=O)CCCSc2nc(-c3ccco3)cc(C(F)(F)F)n2)cc1OC	21µM*	5%	1%	26%	-11%	-2%
O=C(O)c1ccc2c(c1)C(=O)N(c1cccc(-c3nc4ccccc4s3)c1)C2=O	u	2.4µM*	-7%	x	6%	1%
COc1ccc(/C(N)=N/OC(=O)C2CCCCC2)cc1OC	u	u	u	x	-1%	u
Cc1ccc2nc(Nc3ccc(Br)cc3)nc(-c3ccccc3)c2c1	x	7%	x	6%	x	x
COc1cccc(C(=O)Nc2ccc(Cl)c(C(F)(F)F)c2)c1	-15%	21µM*	u	-5%	1%	2%
O=C(c1cc(-c2cccc(O)c2)on1)N1CCCCC1	u	3µM*	u	u	3.7µM*	u
